Test results reported in PubChem BioAssay (EPA / NIEHS).
Records with an inconclusive call do not appear. Activity calls are given as the source filed them. How the source made its calls, unless noted: active means hit-call score of the fitted dose curve at least 0.9, where 1 is the maximum; inactive means score below 0.9.

Columns and labels:
[1] = ACEA_ER_80hr: ACEA Biosciences xCELLigence Real-Time Cell Analysis on Estrogen Receptor Agonism for Proliferation (AID 2282667; active means hit-call score of the fitted dose curve at least 0.9, where 1 is the maximum); conditions: T47D proliferation, impedance (xCELLigence), 80 h
How it was run: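 Impedance readout (RT-CES) of T47D proliferation at 80 h post-dose; gain of signal vs DMSO baseline. Compounds: 8 conc, 1:4 serial, top 100 uM final, ≤0.5% DMSO; biological duplicate.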

[2] = ATG_CRE_CIS: Attagene CIS-FACTORIAL HepG2 Assay for human cAMP Responsive Element (CRE) binding protein 3 (AID 2282926); conditions: HepG2 CRE cis-reporter, Attagene multiplexed mRNA; actives raise or lower the signal
How it was run: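 Readout: fluorescently labelled reporter transcripts resolved by capillary electrophoresis after RT-PCR, taken 24 h post-dosing in transfected HepG2. Endogenous transcription factor activity drives each cis-element reporter; gain or loss of signal fitted relative to DMSO control.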

[3] = ATG_CMV_CIS: Attagene CIS-FACTORIAL HepG2 Assay for human CMV (Internal Marker) (AID 2282928); conditions: HepG2 CMV promoter reporter, transcription factor profiling; actives raise or lower the signal;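 further: endpoint acts as a background internal control marker rather than a target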
How it was run: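 Reporter transcripts from transfected HepG2 cells are isolated after 24 h of chemical dosing, reverse-transcribed and amplified. Fragments labeled with 6-FAM are cut with HpaI and quantified by capillary electrophoresis; DMSO defines baseline.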

[4] = molecular target: Aryl hydrocarbon receptor (Homo sapiens) (UniProt P35869); test: ATG_Ahr_CIS: Attagene CIS-FACTORIAL HepG2 Assay for human Aryl Hydrocarbon Receptor (Ahr) (AID 2282930); conditions: HepG2 AhR cis-factorial reporter transcription; actives raise or lower the signal
Aryl hydrocarbon receptor (Homo sapiens), sequence (P35869 whole entry, looked up): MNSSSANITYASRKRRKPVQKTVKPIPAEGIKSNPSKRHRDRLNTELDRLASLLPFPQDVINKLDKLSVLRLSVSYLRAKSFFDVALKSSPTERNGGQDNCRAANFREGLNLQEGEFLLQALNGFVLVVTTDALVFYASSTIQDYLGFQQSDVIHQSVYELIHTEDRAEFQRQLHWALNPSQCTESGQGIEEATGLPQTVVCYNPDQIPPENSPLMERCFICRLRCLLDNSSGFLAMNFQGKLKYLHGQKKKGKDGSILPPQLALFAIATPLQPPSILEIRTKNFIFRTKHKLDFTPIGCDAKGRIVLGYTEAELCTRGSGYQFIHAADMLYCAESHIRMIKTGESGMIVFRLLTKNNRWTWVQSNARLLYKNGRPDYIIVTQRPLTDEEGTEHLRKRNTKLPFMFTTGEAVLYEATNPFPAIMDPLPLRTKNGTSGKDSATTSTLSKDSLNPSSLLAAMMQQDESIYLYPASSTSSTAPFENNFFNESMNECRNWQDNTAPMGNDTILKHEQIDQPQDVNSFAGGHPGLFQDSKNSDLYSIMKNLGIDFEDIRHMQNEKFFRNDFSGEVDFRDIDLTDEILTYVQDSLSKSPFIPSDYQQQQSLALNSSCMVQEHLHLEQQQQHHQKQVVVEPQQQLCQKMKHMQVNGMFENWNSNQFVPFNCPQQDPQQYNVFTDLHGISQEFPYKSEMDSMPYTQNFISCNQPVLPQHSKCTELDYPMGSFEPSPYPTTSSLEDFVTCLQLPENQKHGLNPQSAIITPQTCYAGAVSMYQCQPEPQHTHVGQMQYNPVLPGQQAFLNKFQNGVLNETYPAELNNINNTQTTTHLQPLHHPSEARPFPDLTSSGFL
How it was run: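 Values derive from bidirectional fitting against DMSO negative control. Underlying signal: cis-element reporter mRNA in transiently transfected HepG2, harvested 24 h post-dose and measured by RT-PCR plus capillary electrophoresis.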

[5] = ATG_AP_1_CIS: Attagene CIS-FACTORIAL HepG2 Assay for human Activator Protein 1 (AP-1) (AID 2282931); conditions: HepG2 Attagene cis-factorial AP-1 reporter mRNA; actives raise or lower the signal
How it was run: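 Cis-regulated reporter units transiently expressed in HepG2 report endogenous transcription-factor activity. Signal: reporter mRNA at 24 h, via RT-PCR and fluorescent capillary electrophoresis. Endpoint derived by bidirectional fitting, DMSO as negative control.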

[6] = ATG_AP_2_CIS: Attagene CIS-FACTORIAL HepG2 Assay for human Activator Protein 2 (AP-2) (AID 2282932); conditions: HepG2 AP-2 cis-reporter, Attagene transcription factor profiling; actives raise or lower the signal
How it was run: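 Cells (HepG2) transfected with promoter-driven reporter constructs, treated 24 h. Total RNA reverse-transcribed, reporter cDNA PCR-amplified, FAM-labelled by primer extension, digested, resolved by capillary electrophoresis. Activity fitted both directions versus DMSO.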

[7] = ATG_BRE_CIS: Attagene CIS-FACTORIAL HepG2 Assay for human Bone Morphogenetic Protein (BMP) Response Element (BRE) (AID 2282933); conditions: HepG2 BMP response element reporter, Attagene transcription factor profiling; actives raise or lower the signal
How it was run: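 Fluorescence-labelled reporter cDNA fragments, separated by capillary electrophoresis, gave the signal for this component of a 52-readout multiplex. HepG2 cells were transfected, exposed to chemicals for 24 h, and compared with DMSO using bidirectional fitting.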

[8] = molecular target: Retinoic acid receptor alpha (Homo sapiens) (UniProt P10276); test: ATG_DR5_RAR_CIS: Attagene CIS-FACTORIAL HepG2 Assay for human Retinoic Acid Receptor Alpha (RARE), DR5 submotif (AID 2282934); conditions: HepG2 Attagene cis-factorial RARE DR5 reporter, mRNA; actives raise or lower the signal;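 on AC50: reporter responds to endogenous RAR alpha beta and gamma in HepG2 not RARA alone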
Retinoic acid receptor alpha (Homo sapiens), sequence (P10276 whole entry, looked up): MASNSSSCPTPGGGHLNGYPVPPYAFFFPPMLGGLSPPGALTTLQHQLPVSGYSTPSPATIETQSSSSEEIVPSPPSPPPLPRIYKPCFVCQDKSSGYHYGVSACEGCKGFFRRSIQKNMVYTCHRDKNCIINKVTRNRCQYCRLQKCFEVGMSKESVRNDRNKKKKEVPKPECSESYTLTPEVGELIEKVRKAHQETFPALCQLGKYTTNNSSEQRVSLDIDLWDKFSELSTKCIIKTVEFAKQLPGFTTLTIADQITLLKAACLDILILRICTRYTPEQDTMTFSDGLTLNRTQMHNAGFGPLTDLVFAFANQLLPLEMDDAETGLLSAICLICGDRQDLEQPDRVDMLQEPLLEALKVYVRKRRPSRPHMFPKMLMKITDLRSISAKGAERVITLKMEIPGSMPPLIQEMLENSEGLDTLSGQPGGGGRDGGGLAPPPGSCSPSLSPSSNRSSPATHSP
How it was run: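 Endpoint fitted in both directions relative to DMSO as negative control. It reflects DR5 cis-element reporter mRNA induction in transiently transfected HepG2 cells, measured 24 h after dosing through RT-PCR and fluorescent capillary electrophoresis.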

[9] = molecular target: Transcription factor E2F1 (Homo sapiens) (UniProt Q01094); test: ATG_E2F_CIS: Attagene CIS-FACTORIAL HepG2 Assay for human E2F Transcription Factor 1 (AID 2282935); conditions: HepG2 Attagene cis-reporter, E2F reporter RNA transcripts; actives raise or lower the signal
Transcription factor E2F1 (Homo sapiens), sequence (Q01094 whole entry, looked up): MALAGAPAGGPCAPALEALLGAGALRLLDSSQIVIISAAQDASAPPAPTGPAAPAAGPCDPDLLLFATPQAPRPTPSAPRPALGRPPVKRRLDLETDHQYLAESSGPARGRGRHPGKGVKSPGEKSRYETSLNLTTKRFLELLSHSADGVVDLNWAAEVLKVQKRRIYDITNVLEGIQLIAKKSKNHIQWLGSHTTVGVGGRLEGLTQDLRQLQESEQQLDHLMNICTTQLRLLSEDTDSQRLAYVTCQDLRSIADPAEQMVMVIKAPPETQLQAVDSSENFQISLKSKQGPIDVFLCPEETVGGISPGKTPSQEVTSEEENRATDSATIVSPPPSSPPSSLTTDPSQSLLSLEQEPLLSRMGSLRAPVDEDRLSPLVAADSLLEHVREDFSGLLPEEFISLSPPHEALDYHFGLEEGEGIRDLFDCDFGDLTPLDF
How it was run: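 First, HepG2 cells were transfected with reporter transcription units. Next, they were dosed for 24 h. Then RNA was isolated, converted to cDNA, PCR-amplified, FAM-labeled, HpaI-digested and analyzed by capillary electrophoresis.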

[10] = ATG_E_Box_CIS: Attagene CIS-FACTORIAL HepG2 Assay for human Enhancer Box (E-box) (AID 2282936); conditions: HepG2 E-box cis-reporter transcription, actives raise or lower the signal
How it was run: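 Endogenous transcription factor activity was sensed in human HepG2 liver cells through transfected cis-promoter reporter units. After 24 h of dosing, total RNA was reverse-transcribed and reporter cDNA resolved by capillary electrophoresis.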

[11] = ATG_M_61_CIS: Attagene CIS-FACTORIAL HepG2 Assay for M61 Transcription Factor (Internal Marker) (AID 2282937); conditions: HepG2 Attagene CIS-FACTORIAL M61 internal marker reporter; actives raise or lower the signal
How it was run: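 Background-control endpoint: HepG2 cells with cis-regulated reporter constructs, 24 h exposure, reporter mRNA detected via fluorescent primer extension and capillary electrophoresis; values from bidirectional fitting with DMSO baseline.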

[12] = ATG_EGR_CIS: Attagene CIS-FACTORIAL HepG2 Assay for human Early Growth Response 1 (EGR1) (AID 2282938); conditions: HepG2 Attagene CIS-FACTORIAL EGR reporter mRNA; actives raise or lower the signal
How it was run: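 Endpoint derived by bidirectional fitting versus DMSO vehicle. Method: cis-promoter reporter units transfected into HepG2, 24 h dosing, RNA isolation, RT-PCR with 6-FAM primer extension and HpaI digestion, then capillary electrophoresis fluorescence detection.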

[13] = ATG_M_19_CIS: Attagene CIS-FACTORIAL HepG2 Assay for M19 Transcription Factor (Internal Marker) (AID 2282939); conditions: HepG2 Attagene CIS-FACTORIAL M19 internal marker reporter; actives raise or lower the signal
How it was run: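 HepG2, MRTU transient transfection, 24 h dosing. Total RNA → RT-PCR → 6-FAM primer extension → HpaI digest → CE fluorescence. Bidirectional curve fit, DMSO negative control.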

[14] = ATG_ERE_CIS: Attagene CIS-FACTORIAL HepG2 Assay for Estrogen Response Element (ERE) (AID 2282940); conditions: HepG2 ERE cis-reporter, Attagene RNA transcript; actives raise or lower the signal
How it was run: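 After a 24 h chemical treatment, RNA from reporter-transfected HepG2 cells is reverse-transcribed, PCR-amplified and fluorescently labelled. Fragments separated by capillary electrophoresis give reporter signal; DMSO serves as negative control.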

[15] = ATG_Ets_CIS: Attagene CIS-FACTORIAL HepG2 Assay for human Erythroblast Transformation Specific (ETS) (AID 2282941); conditions: HepG2 ETS cis-reporter transcription, actives raise or lower the signal
How it was run: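 Bidirectional fit versus DMSO of reporter mRNA signal, detected by RT-PCR and capillary electrophoresis in HepG2 cells transiently transfected with cis-element reporters and dosed 24 h.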

[16] = molecular target: Hepatocyte nuclear factor 3-beta (Homo sapiens) (UniProt Q9Y261); test: ATG_FoxA2_CIS: Attagene CIS-FACTORIAL HepG2 Assay for human Forkhead box A2 (FOXA2) (AID 2282942); conditions: HepG2 cis-reporter transcription factor activity, 24 h; actives raise or lower the signal
Hepatocyte nuclear factor 3-beta (Homo sapiens), sequence (Q9Y261 whole entry, looked up): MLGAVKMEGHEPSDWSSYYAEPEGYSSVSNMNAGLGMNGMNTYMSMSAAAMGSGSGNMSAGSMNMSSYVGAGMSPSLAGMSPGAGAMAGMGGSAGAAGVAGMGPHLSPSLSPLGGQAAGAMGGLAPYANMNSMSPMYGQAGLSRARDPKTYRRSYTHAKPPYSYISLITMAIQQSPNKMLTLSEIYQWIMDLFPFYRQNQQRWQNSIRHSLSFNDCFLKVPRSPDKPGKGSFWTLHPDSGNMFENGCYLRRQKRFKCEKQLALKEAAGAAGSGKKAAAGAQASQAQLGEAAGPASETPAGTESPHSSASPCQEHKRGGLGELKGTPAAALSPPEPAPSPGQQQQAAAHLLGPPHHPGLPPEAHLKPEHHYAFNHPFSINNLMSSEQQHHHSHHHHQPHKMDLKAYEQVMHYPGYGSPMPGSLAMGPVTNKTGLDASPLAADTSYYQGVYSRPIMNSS
How it was run: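 Measured: reporter mRNA induction or loss in HepG2 transiently carrying multiple cis-regulated reporter units, 24 h after dosing. Quantified by RT-PCR plus capillary electrophoresis, normalised to DMSO.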

[17] = ATG_GATA_CIS: Attagene CIS-FACTORIAL HepG2 Assay for human GATA Binding Protein (AID 2282944); conditions: HepG2 GATA cis-element reporter, Attagene multiplex mRNA; actives raise or lower the signal
How it was run: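 Cells: HepG2, transiently transfected with cis-regulated reporter transcription units. Exposure: 24 h. Detection: RT-PCR plus capillary electrophoresis of FAM-labeled fragments. Analysis: bidirectional, DMSO as baseline.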

[18] = ATG_DR4_LXR_CIS: Attagene CIS-FACTORIAL HepG2 Assay for human Liver X Receptor (LXR), DR4 submotif (AID 2282929); conditions: HepG2 Attagene DR4 cis-reporter, mRNA transcription; actives raise or lower the signal
How it was run: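 DR4 cis-reporter in HepG2, 24 h exposure. Detection: RT-PCR, 6-FAM labelling, CE fragment analysis. Endpoint fitted bidirectionally, DMSO = baseline.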

[19] = ATG_FoxO_CIS: Attagene CIS-FACTORIAL HepG2 Assay for human Forkhead box O (FoxO) (AID 2282943); conditions: HepG2 Attagene cis-reporter, FoxO element, mRNA; actives raise or lower the signal
How it was run: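 Values reflect reporter mRNA induction or loss in HepG2 cells 24 h post-dosing, fitted bidirectionally with DMSO as negative control and baseline. Detection used RT-PCR and fluorescence capillary electrophoresis.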

Measured: AC50

CC(C)c1cc(C(C)C)cc(C(C)C)c1
inactive: [1] | [2] | [4] | [7] | [9] | [11] | [12] | [13]
active: [3] 36 µM | [5] 125 µM | [6] 180 µM | [8] 59.5 µM | [10] 23.7 µM | [14] 168 µM | [15] 169 µM | [16] 160 µM | [17] 178 µM

CCCCCCCO
active: [14] 30 µM
not listed: [5]
inactive: all other assays above

c1ccc2cnccc2c1
active: [4] 61.1 µM
not listed: [11]
inactive: all other assays above

C=C[Si](OCCOC)(OCCOC)OCCOC
not listed: [4] | [5] | [18] | [19]
inactive: all other assays above

NC(=O)Nc1ccccc1
not listed: [7] | [8] | [10]
inactive: all other assays above

c1ccc(-c2nc3ccccc3[nH]2)cc1
inactive: all assays above

Cc1ccc(S(=O)(=O)N=C=O)cc1
not listed: [19]
inactive: all other assays above
